Screens deposited in PubChem by several laboratories.
Compounds with a hit are over-represented: about 3.2% of the library has one in this group of screens.
CHT allo act: allosteric activators of human choline transporter CHT; hit rate 0.49% among 310,000; CHT-expressing cells, membrane potential dye, choline EC20; active compounds read high; LV-AA mutant CHT in HEK293 cells; B-score at 10 µM; Q9GZV3;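 active means initial fluorescence not abnormally high and integrated response B-score, plate-corrected, over 3 SD above library mean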
PHOSPHO1 block: PHOSPHO1 (human) inhibition; hit rate 1.1% among 290,000; inhibition, % at 13.3 µM; AID 1565; recombinant PHOSPHO1, absorbance phosphatase assay; Q8TCT1; in the data active means inhibition above about 60%
CHT block: human CHT choline transport inhibition; CHT-expressing cells, membrane potential dye, choline response; active compounds read low; B-score at 10 µM; AID 488975; hit rate 0.86% among 310,000;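 active means B-score over 3 SD under the library average, and starting fluorescence ratio not unusually high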;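 further: choline stimulus applied at its EC90 after an EC20 pre-addition; B-score computed on integrated fluorescence ratio after choline addition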
ANO1 activ: activates or potentiates the mouse TMEM16A chloride channel; Q8BHY3; HEK293 TMEM16A/YFP-H148Q/I152L, iodide quench fluorescence; active compounds read low; B-score at 10 µM; hit rate 0.3% among 340,000; AID 623877;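 active means fluorescence-ratio B-score plate-corrected deviation score at least 3 library SD below zero, with starting fluorescence score within 5 deviations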;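 further: channel opened by trigger with iodide after compound preincubation; score built on the fluorescence ratio of max minus min over baseline; more negative score means more quench and so TMEM16A activation or potentiation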
HDAC3 inhib: human HDAC3 inhibition; recombinant HDAC3, fluorogenic peptide/trypsin coupled, fluorescence; O15379; hit rate 0.15% among 320,000; inhibition, % at 8.3 µM; in the data active means inhibition above about 26%, passing the limit was not always enough
ANO1 block: blocks the mouse calcium-activated chloride channel TMEM16A; HEK293 TMEM16A/YFP iodide influx fluorescence, ionomycin; normalized B-score (activity score, 25-100; higher = stronger inhibition) at 10 µM; Q8BHY3; hit rate 1.2% among 310,000;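 active means ratio plate-corrected score three or more library SD toward inhibition, starting fluorescence score within five deviations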;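 further: score derived from kinetic fluorescence span divided by baseline fluorescence per well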
TMEM16A reconf: reconfirmed blocker of mouse TMEM16A calcium-activated chloride channel; shares compounds with ANO1 block; HEK293 TMEM16A/YFP-H148Q, iodide quench fluorescence; ionomycin added to raise cell calcium; hit rate 39% among 2,300; inhibition, % at 10 µM;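 active means mean duplicate percent inhibition, scaled so buffer wells are 0 and the reference blocker 100, over three buffer SD above buffer mean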
TMEM16A Ca cntr: alters calcium mobilization in TMEM16A HEK293 cells, counter-screen; calcium response (% of ionomycin), % at 10 µM; shares compounds with ANO1 block; TMEM16A/YFP HEK293, Fluo4 calcium mobilization; hit rate 2% among 2,300;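 active means duplicate-averaged calcium signal over 20% of the ionomycin maximum, relative to buffer baseline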;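 further: each well's signal is peak minus trough fluorescence divided by its pre-addition baseline; 0% = buffer wells and 100% = ionomycin wells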
Parental YFP cnt: counter-screen for TMEM16A inhibitors: effect in parental YFP-HEK293 cells | shares compounds with ANO1 block | iodide YFP quench, ionomycin | YFP ratio F(max-min)/F0 at 10 µM | 2,300 tested, under 10 active | AID 652233;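 active means yellow fluorescent protein signal ratio exceeding the buffer control mean by over 5 SD of those controls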;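 further: ratio is mean of duplicate wells from kinetic YFP trace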
ClC-1 inh: selectivity of TMEM16A inhibitors: inhibition of rat ClC-1 chloride channel; shares compounds with ANO1 block; CHO ClC-1-YFP, iodide influx fluorescence quench; iodide control reads 0, buffer control 100; ratio percent, % at 10 µM; 2,300 tested, under 10 active;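 active means duplicate-mean ratio percent above the mean of iodide-only control wells, which defines zero, plus 5 of their SD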;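 further: higher percent means stronger block of ClC-1 iodide influx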
Starred values were filed as active, the others as inactive; i = inactive; . = no result given.

SMILES | CHT allo act | PHOSPHO1 block | CHT block | ANO1 activ | HDAC3 inhib | ANO1 block | TMEM16A reconf | TMEM16A Ca cntr | Parental YFP cnt | ClC-1 inh
CCC(=O)N(CC(=O)Nc1sc(C)c(C)c1C(N)=O)C1CCCC1 | i | -0.4 | i | i | 0.1 | i | . | . | . | .
Cc1ccc(S(=O)(=O)N2CCN(C(=O)CCC(=O)NCc3cccc(C(F)(F)F)c3)CC2)cc1 | i | . | i | i | 5.2 | 25* | i | i | -1.19 | -19.5
Cc1ccc(-c2ccc(S(=O)(=O)N3CCN(C)CC3)cc2)cc1 | i | 14.1 | i | i | 3.2 | 100* | i | i | -0.847 | -10.0
CC1=C(C(=O)OCC(Br)(Br)Br)C(c2cccc([N+](=O)[O-])c2)NC(=O)N1CCCC(=O)O (centres undefined) | i | . | i | i | 2.4 | 25* | i | i | -0.991 | -0.5
CC(NC(=O)c1cc(=O)[nH]c2ccccc12)c1ccccc1 (centres undefined) | i | 43.1 | i | i | -1.2 | i | . | . | . | .
CCN(CC)C(=O)CSc1nnc(COc2ccccc2)n1CC | i | 12.4 | i | i | 7.7 | 25* | i | i | -0.942 | -10.5
COc1ccccc1CNc1ncnc2c1cnn2-c1ccccc1 | i | 22.1 | i | i | 3.0 | i | . | . | . | .
O=[N+]([O-])c1cc(C(F)(F)F)ccc1NCCc1c[nH]c2ccc(O)cc12 | i | 3.3 | i | i | -4.2 | 25* | i | i | -1.04 | -11.0
CC1(C)CC2CC(C)(CN2S(=O)(=O)c2ccc(N)cc2)C1 (centres undefined) | i | -65.0 | i | i | -7.8 | 25* | i | i | -0.92 | -0.5
Cc1c(Cl)ccc2sc(N3CCN(C(=O)C4=COCCO4)CC3)nc12 | i | . | i | i | 3.4 | 25* | 43.5%* | i | -0.97 | -12.0
CCOc1ccc(NC(=O)C2CCC(C)(C(=O)O)C2(C)C)cc1 (centres undefined) | i | -13.4 | i | i | -1.8 | 25* | i | i | -1.1 | -5.5
O=C(c1ccc(Cl)cc1)c1cnc(Nc2ccccc2Cl)s1 | i | 24.4 | i | i | 5.5 | i | . | . | . | .
Cc1c(NC(=O)CSc2ccc(Cl)cc2)cccc1-c1nc2ncccc2o1 | i | 19.2 | i | i | 1.9 | 25* | 19.5%* | i | -0.898 | -10.5
COc1ccc(Cl)cc1C(=O)CSc1nnnn1C1CCCCC1 | i | 31.7 | i | i | 4.7 | 100* | i | i | -1.1 | -9.0
CCCCC1CC(C)(C(=O)CSc2nc3ccccc3s2)OC1=O (centres undefined) | i | 40.3 | i | i | -3.1 | 100* | 30.0%* | i | -1.01 | -2.5
CC(=O)N(c1ccc2oc(=O)sc2c1)S(=O)(=O)c1cccs1 | i | -38.6 | i | . | -3.9 | i | . | . | . | .
CC(=O)Nc1cccc(NC(=O)CSc2ncc(-c3ccc(Cl)cc3)n2Cc2ccco2)c1 | i | -21.2 | i | i | 9.5 | 100* | 32.5%* | i | -0.961 | -16.5
C#CCOCCOCCOCCNc1nc(N2CCOCC2)nc(N2CCN(C(=O)CCCCCCCCCCNC(=O)[C@H]([C@@H](C)CC)n3cc(CCCCN=C(N)N)nn3)CC2)n1 | i | . | i | i | 3.1 | i | . | . | . | .
CC12CCC(C(=O)Nc3ccccc3Cl)(C(Br)C1=O)C2(C)C (centres undefined) | i | -12.2 | i | i | . | i | . | . | . | .
COc1ccc(C(=O)Nc2cc3c(oc2=O)CCCC3=O)cc1 | i | 28.5 | i | i | -1.9 | i | . | . | . | .
O=C(Nc1ccc(Nc2ccncc2)cc1)c1ccc(Nc2ccnc3ccc([N+](=O)[O-])cc23)cc1[N+](=O)[O-] | i | 34.2 | i | i | 3.0 | 25* | i | i | -0.99 | -4.0
COc1cccc(NC2=C(NCCO)C(=O)c3ccccc3C2=O)c1 | i | 8.5 | i | i | 0.8 | i | . | . | . | .
Oc1ccc(-c2cn3cc(C(F)(F)F)ccc3n2)cc1 | i | 4.2 | i | i | -0.3 | i | . | . | . | .
Cc1cc(NC(=O)CN2C(=O)NC(CC(C)C)C2=O)ccc1Br (centres undefined) | . | . | . | i | 0.9 | . | . | . | . | .
CC(NC(=O)COC(=O)c1ccccc1Nc1ccccc1)c1ccccc1 (centres undefined) | i | -2.4 | i | i | 0.9 | i | . | . | . | .
SMILES | CHT allo act | PHOSPHO1 block | CHT block | ANO1 activ | HDAC3 inhib | ANO1 block | TMEM16A reconf | TMEM16A Ca cntr | Parental YFP cnt | ClC-1 inh
Cc1ccc(N(C(=O)c2csnn2)C(C(=O)NC2CCCCC2)c2cccnc2)cc1C (centres undefined) | i | 22.4 | i | i | 1.4 | i | . | . | . | .
CC1=C([N+](=O)[O-])C(c2ccccc2)C2=C(N1)c1ccccc1C2=O (centres undefined) | i | 37.2 | i | i | 10.4 | 25* | 38.0%* | i | -1 | 3.0
CCN1C(=O)/C(=C2\C=Cc3cc(C)ccc3N2CC)OC1=S | i | -15.8 | i | i | 2.4 | i | . | . | . | .
Cc1ccc(S(=O)(=O)N2CCC(C(=O)OCc3ccccc3)CC2)cc1C | i | . | i | i | -1.6 | 25* | i | i | -1.26 | -6.0
O=C1N=C(N2CCOCC2)S/C1=C\c1ccc(-c2ccccc2Cl)o1 | i | -4.0 | i | i | . | i | . | . | . | .
Cc1c(NC(=O)c2cccc(NC(=O)c3ccco3)c2)cccc1C(=O)O | i | -17.2 | i | i | 6.6 | i | . | . | . | .
COc1ccc(NC(=O)CN(c2cc(C)cc(C)c2)S(=O)(=O)c2c(C)noc2C)cc1 | i | -13.3 | i | i | . | 100* | i | i | -1.14 | 0.5
O=C(c1noc2c1CSc1ccccc1-2)N1CCN(c2ccc(Cl)cc2)CC1 | i | 31.9 | i | i | -3.1 | 25* | i | i | -1.24 | -5.0
OCCNc1nc(Nc2ccccc2)nc2ccccc12 | i | -3.3 | i | i | -0.2 | i | . | . | . | .
O=C(CN1CCC(c2nc3ccccc3[nH]2)CC1)Nc1ccc2c(c1)OCO2 | i | 29.0 | i | i | 0.4 | 100* | i | i | -1.24 | -1.5
COc1cc(Cl)ccc1OCc1cc(C(=O)N(C)Cc2cccc3cnccc23)no1 | i | 17.8 | i | i | 5.2 | 100* | 25.0%* | i | -1.06 | -13.0
